Assay results: PubChem BioAssay (Tox21)
Records with an inconclusive call do not appear. Values without a mark were called inactive. Calls of active or inactive are those of the source. Calls follow the shape of the dose curve; as a rule, active = well fitted inhibition curve with a large enough effect in the signal ratio in the repeat runs (not every such curve was filed as active); inconclusive = weak or mixed curves, or effect the other way; inactive = no such curve, though single readings can be large or run the other way; the % refers to the signal ratio.

These molecules were tested against Peroxisome proliferator-activated receptor delta (Homo sapiens) (UniProt Q03181) (assay: qHTS assay to identify small molecule antagonists of the peroxisome proliferator-activated receptor delta (PPARd) signaling pathway (AID 743215;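 also: cells stimulated with agonist L165041 at 300 nM final during compound exposure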)). Conditions: HEK293H PPARd-UAS-bla, beta-lactamase FRET ratio, antagonist, 17 h; series mostly up to 62 µM; ratio activity, negative = inhibition: at the top concentration.
Source text: U.S. Tox21 Program National Center for Advancing Translational Sciences [NCATS] NIH Chemical Genomics Center [NCGC] U.S. Environmental Protection Agency [EPA] National Institutes of Environmental Health Sciences [NIEHS] National Toxicology Program [NTP] U.S. Food and Drug Administration [FDA] Tox21 Assay Overview: The peroxisome proliferator-activated receptors (PPARs) are lipid-activated transcription factors of the nuclear receptor superfamily with three distinct subtypes namely PPAR alpha, PPAR delta (PPARd) and PPAR gamma. All these subtypes heterodimerizes with Retinoid X receptor (RXR) and have different physiological functions. […] To identify the compounds that inhibit PPAR-delta signaling, GeneBLAzer PPAR delta UAS-bla HEK293H cell line (Invitrogen, Carlsbad, CA, USA) containing a beta-lactamase reporter gene under the control of an Upstream Activator Sequence (UAS) was used to screen the Tox21 compound library.
Tox21 Assay Protocol Summary: PPARd-bla cells were dispensed at 3000 cells/5uL/well in 1536-well black wall/clear bottom plates using a Multidrop Combi (Thermo Fisher Scientific, Waltham, MA) dispenser. After the assay plates were incubated at 37 C and 5% CO2 for 5 h, 23 nL of compounds dissolved in DMSO, positive controls or DMSO only was transferred to the assay plate by a Pintool station (Kalypsys, San Diego, CA), followed by addition of 1ul L165041 (300 nM, final concentration in the wells). The assay plates were incubated at 37 C for 17 h, and then 1 uL of LiveBLAzerTM B/G FRET substrate was added using a Bioraptr Flying Reagent Dispenser (FRD) workstation (Beckman Coulter, Indianapolis, IN, USA). The assay plates were incubated at room temperature for 2 h and fluorescence intensity was measured by an Envision plate reader (PerkinElmer, Shelton, CT).
% is scaled to controls: 0 for no effect and ±100 for the full control effect; potency is read from the fitted curve at half-maximal effect.

Peroxisome proliferator-activated receptor delta (Homo sapiens), sequence (Q03181 whole entry, looked up): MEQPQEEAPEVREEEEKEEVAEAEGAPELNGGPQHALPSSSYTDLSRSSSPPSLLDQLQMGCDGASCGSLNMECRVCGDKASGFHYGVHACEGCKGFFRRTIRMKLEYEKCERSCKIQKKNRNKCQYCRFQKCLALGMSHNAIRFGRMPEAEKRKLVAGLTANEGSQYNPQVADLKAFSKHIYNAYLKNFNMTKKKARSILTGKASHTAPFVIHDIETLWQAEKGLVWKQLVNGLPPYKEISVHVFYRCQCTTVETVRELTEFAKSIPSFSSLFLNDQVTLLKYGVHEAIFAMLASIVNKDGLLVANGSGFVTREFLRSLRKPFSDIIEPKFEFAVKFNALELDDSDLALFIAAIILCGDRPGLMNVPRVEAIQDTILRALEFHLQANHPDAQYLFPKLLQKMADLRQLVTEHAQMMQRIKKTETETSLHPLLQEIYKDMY

| SMILES | ratio activity, negative = inhibition | Potency |
| --- | --- | --- |
| CC1(C)CO[C@@H](CC(=O)O)CN1 | -8.44% | – |
| CCC(C)C1CCCCC1=O (stereo not given) | 20.6% | – |
| CCCCCCCCCCCCCC=O | -0.712% [at 6.26 µM] | – |
| Cc1c(NC(C)C)c(=O)n(-c2ccccc2)n1C | 7.17% | – |
| COCCCOCCCOC | -0.347% | – |
| COC(=O)CC(C)=O | 2.2% | – |
| Cc1cccc(C)c1NC(=O)C(C)N (stereo not given) | 0.0324% | – |
| CCO/C([O-])=N/c1c[n+](N2CCOCC2)no1 | 4.41% | – |
| CCCN(CCC)CCc1cccc2c1CC(=O)N2 | 3.67% | – |
| O=C(O)CN(CCOCCOCCN(CC(=O)O)CC(=O)O)CC(=O)O | 6.3% [at 0.575 µM] | – |
| NC(CSCC(=O)O)C(=O)O (stereo not given) | 3.79% | – |
| COCCc1ccc(OCC(O)CNC(C)C)cc1 (stereo not given) | 1.2% | – |
| CC(=O)OCC(=O)[C@@]1(O)CCC2C3CCC4=CC(=O)CC[C@]4(C)C3[C@@H](O)C[C@@]21C (stereo not given in full) | -7.01% | – |
| COC(=O)c1cc(C(=O)OC)cc(S(=O)(=O)O)c1 | -5.64% | – |
| CC(NC(CCc1ccccc1)C(=O)O)C(=O)N1C(=O)N(C)CC1C(=O)O (stereo not given) | -6.41% | – |
| CCCCCOC(=O)CCCCC | -2.88% | – |
| O=c1cc(CO)occ1O | -3.68% | – |
| CCCCCCCCCCCCN(CCCCCCCCCCCC)CCCCCCCCCCCC | 11.2% | – |
| CC(C)NC(=O)NC(C)C | 10.6% | – |
| Cn1c(N)c(N=O)c(=O)n(C)c1=O | -11.6% [at 80.4 µM] | – |

| SMILES | ratio activity, negative = inhibition | Potency |
| --- | --- | --- |
| CC(C(=O)O)c1ccc(CC2CCCC2=O)cc1 (stereo not given) | -11.4% | – |
| CN1C(=O)N(C)C(O)C1O (stereo not given) | -4.57% | – |
| C=COCC1CCC(CO)CC1 (stereo not given) | -6.06% | – |
| CC(C)=CCCC(C)CC(=O)O (stereo not given) | -9.69% | – |
| COC(=O)c1ccc(C)cc1C1=NC(C)(C(C)C)C(=O)N1 (stereo not given) | -2.55% | – |
| N=C(N)c1ccc(OCCCOc2ccc(C(=N)N)cc2)cc1 | -13% | – |
| N[C@H](C(=O)O)c1ccc(O)cc1 | 2.34% [at 28.9 µM] | – |
| FC(F)OC(Cl)C(F)(F)F (stereo not given) | -12.5% | – |
| NS(=O)(=O)c1ccc(C(=O)O)cc1 | 0.44% | – |
| CCCCOCCOCCOCCCC | -0.358% | – |
| O=c1cc(-c2ccccc2)oc2ccccc12 | -6.78% | – |
| CC(C)(c1ccc(O)cc1)c1ccc(O)cc1 | – | 24.3 µM (active) |
| CCc1cccc2c(CCO)c[nH]c12 | 1.16% | – |
| CCCCCCOC(=O)CCCCC(=O)OCCCCCC | -2.89% | – |
| CCCC(=O)O[C@]1(C(=O)CO)CC[C@H]2[C@@H]3CCC4=CC(=O)CC[C@]4(C)[C@H]3[C@@H](O)C[C@@]21C | 8.88% | – |
| O=C(O)COc1nn(Cc2ccccc2)c2ccccc12 | 5.3% | – |
| CO[Si](CCCOCC1CO1)(OC)OC (stereo not given) | – | inactive |
| C=C[Si](OC(=C)C)(OC(=C)C)OC(=C)C | 7.08% | – |
| O=C1CC2CC1C1CCCC21 (stereo not given) | 13.2% | – |
| CCOC(=O)c1cccc(N)c1 | -10.9% | – |
